A short description of experiment [1]: Cell Viability - LYMP2-019 (AID 973). Further: nearly all actives have a fitted effect of over 55% in size. An outline of the steps: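 Human lymphoblastoid LYMP2-019 cells (2500/well) preincubated 5 h at 37 C, then treated 24 h at 37 C in complete medium. Viability by CellTiter-Glo ATP luminescence after 30 min at room temperature; AC50 from Hill fits.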
The nature of experiment [2]: Cell Viability - LYMP2-021 (AID 974).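 Further: compound exposure lasts 24 hours at 37 °C; nearly all actives have a fitted effect of over 55% in size.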 The gist of the method: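 Human lymphoblastoid LYMP2-021 cells, 2500/well in complete medium, treated 24 hours at 37 C. Intracellular ATP by CellTiter-Glo luminescence (30 min, RT); AC50 from Hill fits of concentration-response.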
Experiment [3] can be described thus: Cell Viability - LYMP2-023 (AID 975).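 Further: cellular ATP measured by luciferase luminescence as viability proxy; series mostly up to about 92 µM; nearly all actives have a fitted effect of over 55% in size.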 The gist of the method:
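LYMP2-023 human lymphoblastoid cells, 2500/well, preincubated 5 hr at 37 C, then compound-treated 24 hr at 37 C in complete medium. CellTiter-Glo luminescence (ATP) after 30 min at room temperature; AC50 from Hill-equation fits; tetraoctylammonium bromide positive control.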

A short description of experiment [4]: Cell Viability - LYMP2-025 (AID 976). Further: series mostly up to about 92 µM. The gist of the method:
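Human lymphoblastoid LYMP2-025 cells, 2500/well, exposed 24 h at 37 C in complete medium in 1536-well qHTS. Viability as cellular ATP by CellTiter-Glo luminescence; AC50 from Hill fits of concentration-response data.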

Experiment [5] can be described thus: Cell Viability - LYMP2-002 (AID 977).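 Further: compound exposure lasted 24 h at 37 °C.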 Further: potency means the concentration at half of the fitted maximal effect. The gist of the method: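 Human lymphoblastoid LYMP2-002 cells, 2500 per well, exposed to compounds for 24 h at 37 C in complete medium; viability read as intracellular ATP by CellTiter-Glo luminescence, AC50 from Hill fits.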
The nature of experiment [6]: Cell Viability - LYMP2-006 (AID 978). Further: nearly all actives have a fitted effect of over 60% in size. Further: potency means the concentration at half of the fitted maximal effect. The gist of the method: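 Human lymphoblastoid cells, 2500 per well, were preincubated 5 hr at 37 C, then exposed to compounds for 24 hr at 37 C in complete medium. Viability was read as intracellular ATP by CellTiter-Glo luminescence; AC50 from Hill-equation fits of qHTS concentration-response data.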
A short description of experiment [7]: Cell Viability - LYMP2-007 (AID 979).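 Further: cells exposed to compound for 24 h before reading; nearly all actives have a fitted effect of over 60% in size.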 An outline of the steps: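 Human lymphoblastoid LYMP2-007 cells (2500/well) preincubated 5 h at 37 C, then treated 24 h at 37 C in complete medium. Viability by CellTiter-Glo ATP luminescence after 30 min at room temperature; AC50 from Hill fits.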
Experiment [8] can be described thus: Cell Viability - LYMP2-008 (AID 980). Further: nearly all actives have a fitted effect of over 60% in size. The gist of the method: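 LYMP2-008 lymphoblastoid cells (2500/well) plated 5 h, then treated 24 h at 37 C in complete medium. Viability read as intracellular ATP by CellTiter-Glo luminescence after 30 min at room temperature; AC50 from Hill fits.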
Experiment [9] is described as follows: Cell Viability - LYMP2-010 (AID 981). Further: nearly all actives have a fitted effect of over 55% in size. Further: potency means the concentration at half of the fitted maximal effect. The gist of the method:
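Human lymphoblastoid LYMP2-010 cells (2500/well) treated 24 h at 37 C in complete medium; viability read as intracellular ATP by CellTiter-Glo luminescence. AC50 from Hill fits of concentration-response data; tetraoctylammonium bromide positive control.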

Experiment [10] can be described thus: Cell Viability - LYMP2-012 (AID 982). Further: potency means the concentration at half of the fitted maximal effect.

Records with an inconclusive call do not appear. Calls of active or inactive are those of the source. The call rests on the fitted dose curve; in most records, active means well fitted cell-killing curve with a large enough effect; inconclusive means small, poorly fitted or top-dose-only effect; inactive means flat fitted curve, though single readings scatter.

`NC(=Nc1ccccc1)Nc1ccccc1`: the call in experiment [1], in experiment [2], in [3], in [4], in experiment [7] and in experiment [8] was inactive. The Potency result in experiment [5], in experiment [6], in experiment [9] and in experiment [10] was “inactive” in each case.
As for `COc1cc(Cc2cnc(N)nc2N)cc(OC)c1OC`, the compound was classed as inactive in experiment [1], in [2], in experiment [3], in experiment [4], in experiment [7] and in [8]. Besides, the Potency entry in experiment [5], in [6], in experiment [9] and in experiment [10] was “inactive” in each case.
With `COC(=O)[C@H]1[C@H]2C[C@@H]3c4[nH]c5cc(OC)ccc5c4CCN3C[C@H]2C[C@@H](OC(=O)c2cc(OC)c(OC)c(OC)c2)[C@@H]1OC`, in [4], the result was inactive. Further, the Potency in [5] was 79.4 µM (active).
As to `Nc1ncn([C@@H]2O[C@H](CO)[C@@H](O)[C@H]2O)c(=O)n1`, the Potency in experiment [6], in experiment [9] and in experiment [10] was 15.8 µM (active) in each case.
With `NC(=O)N1c2ccccc2C=Cc2ccccc21`, the outcome in experiment [1], in experiment [2], in experiment [3], in [4], in [7] and in experiment [8] was inactive. Besides, the Potency result in experiment [5], in experiment [6], in [9] and in [10] was “inactive” each time.
Turning to `O=c1[nH]c(=O)n([C@H]2C[C@H](O)[C@@H](CO)O2)cc1Br`, the compound was classed as inactive in [1], in [2], in experiment [3], in experiment [4], in experiment [7] and in [8]. The Potency result in experiment [5], in [6], in [9] and in experiment [10] was “inactive” in each case.
As for `Nc1nc(N)c2nc(-c3ccccc3)c(N)nc2n1`, the compound was called inactive in experiment [1], in experiment [2], in experiment [3], in experiment [4] and in experiment [8]. Moreover, the Potency result in experiment [5], in experiment [6] and in [10] was “inactive” each time.
In the case of `CCCCOCCOCCOCc1cc2c(cc1CCC)OCO2`, the compound was classed as inactive in [1], in experiment [2], in experiment [3], in experiment [4], in experiment [7] and in [8]. Further, the Potency entry in [5], in experiment [6], in experiment [9] and in experiment [10] was “inactive” in each case.
With `CCCCNC(=O)NS(=O)(=O)c1ccc(C)cc1`, the compound was called inactive in [1], in experiment [2], in experiment [3], in experiment [4], in [7] and in [8]. The Potency result in experiment [5], in [6], in [9] and in experiment [10] was “inactive” in each case.
On to `COc1ccc(CN(CCN(C)C)c2ccccn2)cc1`, for which the result in experiment [1], in experiment [2], in [3], in experiment [4], in [7] and in experiment [8] was inactive. Further, the Potency entry in experiment [5], in experiment [6], in [9] and in experiment [10] was “inactive” in each case.
As for `CN=C(NC#N)NCCSCc1nc[nH]c1C`, the compound was classed as inactive in experiment [1], in experiment [2], in experiment [3], in experiment [4], in experiment [7] and in [8]. The Potency entry in experiment [5], in [6], in [9] and in experiment [10] was “inactive” each time.

These data come from PubChem BioAssay (NCATS).
